# In PubChem BioAssay (NCATS):
# Inconclusive results are not listed. Activity calls are given as the source filed them. Calls follow the shape of the dose curve; as a rule, active = well fitted inhibition curve with a large enough effect; inconclusive = small, poorly fitted or top-dose-only effect; inactive = flat fitted curve, though single readings scatter. Where a SMILES comes first, the peptide text is derived from it.
# Tested on: HaCat
# Experiment: Cytotoxic Profiling of Annotated Libraries Using Quantitative High-Throughput Screening (AID 1296008); also: nearly all actives have a fitted effect of over 60% in size
# Settings: Five cell lines viability, CellTiter-Glo ATP luminescence, 48-72 h; max response: active compounds read low
# In short: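 Cells exposed to compounds for 48 or 72 hr at 37 degrees Celsius. Viability read as ATP-coupled luminescence with CellTiter-Glo after 10 min at room temperature.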
# % is scaled to controls: 0 for no effect and ±100 for the full control effect.
SMILES,outcome,max response
O=C1CCCc2c(O)cccc21,inactive,–
CC(=O)N[C@@H](CO)C(=O)N[C@@H](CC(=O)O)C(=O)N[C@@H](CCCCN)C(=O)N1CCC[C@H]1C(=O)O (Ac-SDKP-OH),–,-26.1% (inactive)
CCOC(=O)OCC/C(SC(=O)OCC)=C(\C)N(C=O)Cc1cnc(C)nc1N,–,-10.8% (inactive)
O=C(O)c1ccccc1Nc1cc(Cl)ccc1C(=O)O,inactive,–
CCC(=O)O[C@]1(C(=O)COC)[C@@H](C)C[C@H]2[C@@H]3CCC4=CC(=O)C=C[C@]4(C)C3(F)[C@@H](O)C[C@@]21C (some centres undefined),inactive,–
Cc1onc(-c2ccccc2)c1C(=O)Cl,inactive,–
COc1ccccc1N1CCN(CC(O)COc2cc(OC)c(OC)c(OC)c2)CC1 (centres undefined),inactive,–
NCC[C@H](O)C(=O)N[C@@H]1C[C@H](N)[C@@H](O[C@H]2O[C@H](CN)[C@@H](O)[C@H](O)[C@@H]2O)[C@H](O)[C@@H]1O[C@H]1O[C@H](CO)[C@@H](O)[C@H](N)[C@@H]1O,inactive,–
CNC(=O)c1c(I)c(NC(C)=O)c(I)c(C(=O)O)c1I,inactive,–
Cc1oc(-c2ccccc2)nc1CCC(=O)c1ccc(CC2SC(=O)NC2=O)cc1 (centres undefined),inactive,–
NS(=O)(=O)c1cc(C(=O)NN2C[C@H]3[C@H]4CCC(C4)[C@H]3C2)ccc1Cl,inactive,–
CC(=O)Nc1ccc(S(=O)(=O)Nc2cc(C)on2)cc1,inactive,–
Cc1coc2ccccc2c1=O,inactive,–
O=C(C1CCCCC1)N1CC(=O)N2CCCc3ccccc3C2C1 (centres undefined),inactive,–
CC(C)C(=O)Nc1cccc(C2CN3CCSC3=N2)c1 (centres undefined),–,-7.7% (inactive)
CCOC(=O)C(O)c1ccccc1 (centres undefined),inactive,–
Nc1cc(C(F)(F)F)ccc1S,inactive,–
CC(=O)O[C@@H]1CC2C3CCc4cc(OC(=O)c5ccccc5)ccc4C3CCC2(C)[C@H]1OC(C)=O (some centres undefined),inactive,–
CCC1=C[C@@H]2CN(C1)Cc1c([nH]c3ccccc13)[C@@](C(=O)OC)(c1cc3c(cc1OC)N(C)[C@H]1[C@@](O)(C(=O)OC)[C@H](OC(C)=O)[C@]4(CC)C=CCN5CC[C@]31[C@@H]54)C2,inactive,–
O=C1Cc2cc(Cl)ccc2N1,inactive,–
COC(=O)c1ccc(NC(C)=O)cc1OC,–,-9.21% (inactive)
COC(=O)CCCCC(CCSS/C(CCO)=C(\C)N(C=O)Cc1cnc(C)nc1N)SC(C)=O (centres undefined),inactive,–
O=C(CS(=O)Cc1ccco1)NC/C=C\COc1cc(CN2CCCCC2)ccn1 (centres undefined),–,-5.87% (inactive)
Nc1c(I)cc(I)c(C(=O)N(CCC(=O)O)c2ccccc2)c1I,inactive,–
